# According to PubChem BioAssay (Tox21):
# Results filed as inconclusive are left out. Where a call stands in place of a potency, no number is given. Active and inactive are the calls of the source. Calls follow the shape of the full dose curve.
# Molecular target: Acetylcholinesterase (Homo sapiens) (UniProt P22303)
# Assay: Acetylcholinesterase (AChE) small molecule antagonists: fluorescence cell-based qHTS assay (AID 1347398); also: nearly all actives have a fitted effect of over 50% in size; also: potency is read from the fitted curve at half-maximal effect
# Conditions: SH-SY5Y cells; Potency: AChE activity; series mostly up to 115 µM
# Procedure, shortened: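 Endogenous acetylcholinesterase of SH-SY5Y neuroblastoma cells is measured in situ. After overnight attachment and 30 min compound exposure, cells receive acetylthiocholine and Thiolite Green; fluorescence is read after 40 min at room temperature.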
# Chain of Acetylcholinesterase (Homo sapiens) (P22303 whole entry, looked up): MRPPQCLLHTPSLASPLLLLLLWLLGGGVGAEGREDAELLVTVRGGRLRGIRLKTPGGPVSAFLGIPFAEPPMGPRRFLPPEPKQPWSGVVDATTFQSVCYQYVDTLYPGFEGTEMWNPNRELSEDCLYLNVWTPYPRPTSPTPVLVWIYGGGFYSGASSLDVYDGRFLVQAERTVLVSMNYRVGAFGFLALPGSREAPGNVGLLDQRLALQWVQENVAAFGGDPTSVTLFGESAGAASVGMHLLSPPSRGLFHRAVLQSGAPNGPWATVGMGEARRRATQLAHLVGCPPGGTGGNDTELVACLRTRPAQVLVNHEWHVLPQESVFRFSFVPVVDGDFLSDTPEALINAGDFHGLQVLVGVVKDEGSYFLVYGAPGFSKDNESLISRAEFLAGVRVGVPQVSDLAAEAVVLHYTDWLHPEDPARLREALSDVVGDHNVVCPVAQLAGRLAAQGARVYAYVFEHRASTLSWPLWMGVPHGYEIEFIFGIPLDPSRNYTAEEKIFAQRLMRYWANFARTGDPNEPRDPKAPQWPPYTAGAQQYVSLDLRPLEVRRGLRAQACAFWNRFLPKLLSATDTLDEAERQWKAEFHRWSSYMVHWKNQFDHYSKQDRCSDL
row,SMILES,Potency
1,O=C(N[C@H]1N=C(c2ccccc2F)c2cccc3c2N(CC3)C1=O)c1cc2ccccc2[nH]1,inactive
2,Brc1cccc(-c2ccccc2)c1,inactive
3,COc1ccc2c3c1O[C@H]1[C@H](O)CC[C@H]4[C@@H](C2)N(C)CC[C@@]341,inactive
4,N#CC(C#N)=NNc1cccc(Cl)c1,inactive
5,c1ccc2c(c1)cc1ccc3cccc4ccc2c1c34,inactive
6,ClC1(Cl)C2(Cl)C3(Cl)C4(Cl)C(Cl)(Cl)C5(Cl)C3(Cl)C1(Cl)C5(Cl)C24Cl (stereo not drawn),inactive
7,C[N+]1(C)[C@@H]2CC[C@H]1CC(OC(=O)C(CO)c1ccccc1)C2 (stereo partly drawn),inactive
8,CCCCCON=O,inactive
9,C=CC(=O)[O][Sn]([CH2]CCC)([CH2]CCC)[CH2]CCC,inactive
10,CC[N+]1(CC)CCC(OC(=O)C(O)(c2ccccc2)c2ccccc2)C1 (stereo not drawn),inactive
11,COP(=S)(NC(C)C)Oc1ccc(C)cc1[N+](=O)[O-] (stereo not drawn),inactive
12,Cc1ccc(C)c2ccccc12,inactive
13,O=[N+]([O-])c1ccc(CCl)cc1,inactive
14,c1ccc(Nc2ccc(Nc3ccccc3)cc2)cc1,inactive
15,O=c1c2ccccc2c(=O)c2c1cc(Cl)c1[nH]c3c([nH]c12)c(Cl)cc1c(=O)c2ccccc2c(=O)c13,inactive
16,CC(C)N(C(=O)CCl)c1ccccc1,20 µM (active)
17,NC1CCC(CC2CCC(N)CC2)CC1 (stereo not drawn),inactive
18,CN1C(=O)[C@@H](NC(=O)c2cc3ccccc3[nH]2)N=C(c2ccccc2)c2ccccc21,inactive
19,CCNc1nc(NC(C)C(C)C)nc(SC)n1 (stereo not drawn),inactive
20,[O]=[Cr](=[O])([OH])[O][Cr](=[O])(=[O])[OH],inactive

row,SMILES,Potency
1,CCN1CCC2(CC1)COc1cc3c(cc12)N(C(=O)c1ccc(-c2ccc(-c4nnc(C)o4)cc2C)cc1)CC3,10.4 µM (active)
2,CCOC(=O)Cc1ccccc1,inactive
3,Oc1cc(Cl)cc(Cl)c1,inactive
4,ClC1=C(Cl)[C@]2(Cl)[C@@H]3[C@H]4C[C@H]([C@@H]5O[C@H]45)[C@@H]3[C@@]1(Cl)C2(Cl)Cl,inactive
5,COC(=O)C(C)N(C(=O)c1ccco1)c1c(C)cccc1C (stereo not drawn),inactive
6,[F][Sn]([c]1ccccc1)([c]1ccccc1)[c]1ccccc1,inactive
7,N#Cc1c2ccccc2cc2ccccc12,inactive
8,N#CCCl,inactive
9,COP(=S)(OC)Oc1nc(Cl)c(Cl)cc1Cl,inactive
10,c1ccc2nc(N3CCNCC3)ccc2c1,inactive
11,CC(O)C(=O)[O][Hg][c]1ccccc1 (stereo not drawn),79.6 µM (active)
12,CNC(C)(C)Cc1ccccc1,inactive
13,Nc1nc(N)c(N)c(N)n1,inactive
14,CCC[CH2][Sn]([CH2]CCC)([CH2]CCC)[CH2]CCC,inactive
15,COC(=O)c1ccccc1S(=O)(=O)NC(=O)Nc1nc(C)nc(OC)n1,inactive
16,CC(C)N(C(=O)SC/C(Cl)=C/Cl)C(C)C,inactive
17,c1cc[n+]2c(c1)-c1cccc[n+]1CC2,inactive
18,CC1CCCC1,inactive
19,[O-][Cl+3]([O-])([O-])O,inactive

# Molecular target: Acetylcholinesterase (Homo sapiens) (UniProt P22303)
# Assay: Acetylcholinesterase (AChE) small molecule antagonists: enzyme-based qHTS assay with human liver microsomes (AID 1347399); also: nearly all actives have a fitted effect of over 60% in size
# Conditions: Potency: qHTS inhibition; series mostly up to 115 µM
# Procedure, shortened: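 Recombinant human AChE (50 mU/mL in the enzyme mix) and human liver microsomes (0.25 mg/mL final) were preincubated with compound and NADPH (0.25 mg/mL final) for 30 min at 37 C. Acetylthiocholine/DTNB was then added; thiocholine was read colorimetrically after 10 min at room temperature.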
row,SMILES,Potency
1,O=C(N[C@H]1N=C(c2ccccc2F)c2cccc3c2N(CC3)C1=O)c1cc2ccccc2[nH]1,inactive
2,Brc1cccc(-c2ccccc2)c1,inactive
3,COc1ccc2c3c1O[C@H]1[C@H](O)CC[C@H]4[C@@H](C2)N(C)CC[C@@]341,inactive
4,N#CC(C#N)=NNc1cccc(Cl)c1,inactive
5,c1ccc2c(c1)cc1ccc3cccc4ccc2c1c34,inactive
6,ClC1(Cl)C2(Cl)C3(Cl)C4(Cl)C(Cl)(Cl)C5(Cl)C3(Cl)C1(Cl)C5(Cl)C24Cl (stereo not drawn),inactive
7,C[N+]1(C)[C@@H]2CC[C@H]1CC(OC(=O)C(CO)c1ccccc1)C2 (stereo partly drawn),inactive
8,CCCCCON=O,inactive
9,C=CC(=O)[O][Sn]([CH2]CCC)([CH2]CCC)[CH2]CCC,inactive
10,CC[N+]1(CC)CCC(OC(=O)C(O)(c2ccccc2)c2ccccc2)C1 (stereo not drawn),inactive
11,COP(=S)(NC(C)C)Oc1ccc(C)cc1[N+](=O)[O-] (stereo not drawn),inactive
12,Cc1ccc(C)c2ccccc12,inactive
13,O=[N+]([O-])c1ccc(CCl)cc1,inactive
14,c1ccc(Nc2ccc(Nc3ccccc3)cc2)cc1,inactive
15,O=c1c2ccccc2c(=O)c2c1cc(Cl)c1[nH]c3c([nH]c12)c(Cl)cc1c(=O)c2ccccc2c(=O)c13,inactive
16,CC(C)N(C(=O)CCl)c1ccccc1,inactive
17,NC1CCC(CC2CCC(N)CC2)CC1 (stereo not drawn),inactive
18,CN1C(=O)[C@@H](NC(=O)c2cc3ccccc3[nH]2)N=C(c2ccccc2)c2ccccc21,inactive
19,CCNc1nc(NC(C)C(C)C)nc(SC)n1 (stereo not drawn),inactive
20,[O]=[Cr](=[O])([OH])[O][Cr](=[O])(=[O])[OH],inactive

row,SMILES,Potency
1,CCN1CCC2(CC1)COc1cc3c(cc12)N(C(=O)c1ccc(-c2ccc(-c4nnc(C)o4)cc2C)cc1)CC3,inactive
2,CCOC(=O)Cc1ccccc1,inactive
3,Oc1cc(Cl)cc(Cl)c1,inactive
4,ClC1=C(Cl)[C@]2(Cl)[C@@H]3[C@H]4C[C@H]([C@@H]5O[C@H]45)[C@@H]3[C@@]1(Cl)C2(Cl)Cl,inactive
5,COC(=O)C(C)N(C(=O)c1ccco1)c1c(C)cccc1C (stereo not drawn),inactive
6,[F][Sn]([c]1ccccc1)([c]1ccccc1)[c]1ccccc1,inactive
7,N#Cc1c2ccccc2cc2ccccc12,inactive
8,N#CCCl,inactive
9,COP(=S)(OC)Oc1nc(Cl)c(Cl)cc1Cl,inactive
10,c1ccc2nc(N3CCNCC3)ccc2c1,inactive
11,CC(O)C(=O)[O][Hg][c]1ccccc1 (stereo not drawn),inactive
12,CNC(C)(C)Cc1ccccc1,inactive
13,Nc1nc(N)c(N)c(N)n1,inactive
14,CCC[CH2][Sn]([CH2]CCC)([CH2]CCC)[CH2]CCC,inactive
15,COC(=O)c1ccccc1S(=O)(=O)NC(=O)Nc1nc(C)nc(OC)n1,inactive
16,CC(C)N(C(=O)SC/C(Cl)=C/Cl)C(C)C,inactive
17,c1cc[n+]2c(c1)-c1cccc[n+]1CC2,inactive
18,CC1CCCC1,inactive
19,[O-][Cl+3]([O-])([O-])O,inactive
